Measurements reported in PubChem BioAssay AID743343 (Broad Institute, 2014).
Entries with a potency or affinity are not part of this list. Calls of active or inactive are those of the source. No rule for the calls is given here.

Each compound was assayed on Drosophila melanogaster bursicon receptor LGR2 (rickets) (assay: LGR2 antagonists, dose response, cell-based, HEK293, CRE-luciferase reporter, cherry pick, set 2 (AID 743343)). Conditions: bursicon-induced cAMP antagonist; series mostly up to 35 µM.

outcome, inactive:
Cc1cc(Cl)ccc1OCCCC(=O)Nc1cc(S(=O)(=O)N2CCOCC2)ccc1N1CCOCC1
CC1(c2ccccc2Cl)NC(=O)N(CC(=O)N2CCc3ccccc32)C1=O (stereo not drawn)
C[C@H](CO)N1C[C@H](C)[C@@H](CN(C)C(=O)Nc2ccc3c(c2)OCO3)Oc2c(cccc2N(C)C)C1=O
CC(=O)c1c(C)[nH]c(C(=O)CN2C(=O)NC(C)(c3ccc(C)cc3)C2=O)c1C (stereo not drawn)
Cc1ccc2nc(NC(=O)CCCC(=O)O)sc2c1
O=C(C[C@H]1CC[C@H](NS(=O)(=O)c2cccc(F)c2)[C@@H](CO)O1)N1CCCCC1
COc1ccccc1CNS(=O)(=O)c1ccc(N2CCCC2)cc1Br
CC(C)(C)c1nc2ccc(Cl)cn2c1CC1CCCCC1
COc1ccccc1C=NNC(=O)c1ccncc1
Cc1ccc(NC(=O)c2ncn(CC(=O)N3CCN(c4ccccn4)CC3)n2)cc1C
Cn1nnnc1SCC(=O)N1CCN(C(=O)c2ccco2)CC1
COc1ccc2cc(C#N)c(Nc3cccc(F)c3)nc2c1
O=C(Cc1ccncc1)NCC[C@H]1CC[C@H](NC(=O)C2CCCC2)[C@H](CO)O1
C[C@H](CO)N1C[C@H](C)[C@@H](CN(C)CC2CCOCC2)Oc2ncc(Br)cc2C1=O
COc1ccccc1CN(C)C[C@@H]1OCc2cnnn2CCCC(=O)N([C@H](C)CO)C[C@H]1C
C[C@H]1CN([C@@H](C)CO)C(=O)c2cc(NC(=O)Nc3ccccc3)ccc2O[C@H]1CN(C)Cc1ccc(-c2ccccc2)cc1
O=C(Cn1ncc(Cl)c(Cl)c1=O)N1CCOCC1
CCc1nnc2cccc(Cl)n12
CCOC(=O)c1c(C)n(C)c2ccc(OCC(O)CNCCc3ccccc3)cc12 (stereo not drawn)
Cc1ccc(CNS(=O)(=O)c2ccc3c(c2)CCN3C(=O)CCCC(=O)O)cc1
Cc1ccc(S(=O)(=O)N(C)C[C@H]2Oc3cc(Br)ccc3S(=O)(=O)N([C@H](C)CO)C[C@H]2C)cc1
C[C@@H]1CN([C@H](C)CO)C(=O)c2cc(C#CCN(C)C)cnc2O[C@@H]1CN(C)C(=O)CN1CCOCC1
CO[C@@H]1CN(C)C(=O)c2ccc(NC(=O)C3CC3)cc2OC[C@@H](C)NC[C@@H]1C
C[C@@H]1CN([C@H](C)CO)C(=O)Cc2cc(NC(=O)Nc3ccc(F)cc3)ccc2O[C@@H]1CN(C)CC1CCCCC1
C[C@H]1CN([C@@H](C)CO)C(=O)c2cc(C#CCc3ccccc3)cnc2O[C@H]1CN(C)Cc1ccccc1
COC(=O)c1ccc(Nc2cc(C)nc3ccc(C)cc23)cc1
CO[C@H]1CN(C)C(=O)c2ccc(NC(=O)C3CC3)cc2OC[C@@H](C)N(C(=O)Cc2ccccn2)C[C@H]1C
O=[N+]([O-])c1ccc(-c2cnc(SC(c3ccccc3)c3ccccc3)[nH]2)cc1
Cc1noc(C)c1S(=O)(=O)Nc1cccc2c1O[C@H](CN(C)C(=O)Nc1ccc(F)cc1)[C@H](C)CN([C@H](C)CO)C2=O
Cn1cnc(S(=O)(=O)N2C[C@@H](O)COC[C@H]3O[C@H](CC(=O)NC4CCCC4)CC[C@@H]32)c1
CCc1nnc(NC(=O)CSc2nnc3ncccn23)s1
COc1ccc2c3c([nH]c2c1)[C@H](CO)N(C(C)=O)CC31CCN(C(=O)CN2CCOCC2)CC1
N#C[C@H]1[C@@H](c2ccc(C3=CCCCC3)cc2)[C@H](CO)N1C(=O)c1ccccn1
CO[C@H]1CN(C)C(=O)c2ccc(NC(=O)c3ccc(-c4ccccc4)cc3)cc2OC[C@@H](C)NC[C@@H]1C
CCn1cc(S(=O)(=O)Nc2cccnc2)cn1
O=c1cc(-c2c(F)c(F)c(F)c(F)c2F)oc2ccccc12
CCCCC(=O)N(C)c1c(C)nc2ccc(C(=O)N3CCCCC3)cn12
COc1ccccc1N1CCN(C(=O)c2sc3nc(-c4ccc(F)cc4)cn3c2C)CC1
